# A number with no mark means an inactive call.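 Rule for the calls: active = AUC reduced over 20% with Padj below 0.05 in at least 2 of 3 replicates; inactive = otherwise.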
# Tests used:
# Test in all cases: growth AUC relative to DMSO control (median of replicates) (fraction); higher = more growth (less inhibition), active = hit call of the paper
# Details in all cases: 20 µM; 24 h
# Akkermansia muciniphila = system: Akkermansia muciniphila
# How it was run: (§1)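 Area under the growth curve was normalised to the plate median of solvent-only wells, except on the industrial chemical plate, where row and column medians were used. Curves came from gut bacterial monocultures grown anaerobically at 37 °C in mGAM with 20 µM compound (1% DMSO), starting at OD600 0.05 and read at OD600 every hour for 24 h. The minimum OD of each curve was set to 0, and values are medians of three biological replicates grown on separate days.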
# Bacteroides caccae = system: Bacteroides caccae
# How it was run: as §1
# Bacteroides clarus = system: Bacteroides clarus
# How it was run: as §1
# Bacteroides dorei = system: Bacteroides dorei
# How it was run: as §1
# Bacteroides stercoris = system: Bacteroides stercoris
# How it was run: as §1
# [1] = system: Bacteroides thetaiotaomicron
# How it was run: as §1
# Bacteroides uniformis = system: Bacteroides uniformis
# How it was run: as §1
# [2] = system: Bifidobacterium longum subsp. longum
# How it was run: as §1
# Clostridium difficile = system: Clostridium difficile
# How it was run: as §1
# Collinsella aerofaciens = system: Collinsella aerofaciens
# How it was run: as §1
Compound,growth AUC (Akkermansia muciniphila),growth AUC (Bacteroides caccae),growth AUC (Bacteroides clarus),growth AUC (Bacteroides dorei),growth AUC (Bacteroides stercoris),growth AUC [1],growth AUC (Bacteroides uniformis),growth AUC [2],growth AUC (Clostridium difficile),growth AUC (Collinsella aerofaciens)
CC(C)c1ccc(NC(=O)N(C)C)cc1,1.04,0.978,0.987,1.02,0.937,1.02,1.02,1.18,0.995,0.947
CC(C)CC(C)c1sccc1NC(=O)c1cn(C)nc1C(F)(F)F (stereo not given),0.99,0.967,0.94,1.02,1.07,0.938,0.942,1.02,1,0.99
CCc1cnc(C2=NC(C)(C(C)C)C(=O)N2)c(C(=O)O)c1 (stereo not given),0.891,1.01,0.971,0.951,0.985,0.981,1.01,0.937,0.993,0.983
O=c1[nH]c2c(c(=O)n1C1CCCCC1)CCC2,0.895,1.01,0.944,0.957,0.925,0.978,0.972,0.963,0.972,0.95
N#Cc1nn(-c2c(Cl)cc(C(F)(F)F)cc2Cl)c(N)c1SC(F)(F)F,1.01,0.941,0.858,0.899,1.14,0.953,0.928,1.09,0.909,0.942
Oc1ccc(Cl)cc1,0.989,0.997,0.952,1.01,0.981,0.997,0.987,0.971,0.981,0.988
Cc1cc(Cl)ccc1OCC(=O)O.O.[Na],1.25,0.981,1.01,0.921,1.02,1.05,0.993,1.05,1.02,0.98
Nc1c(Cl)c(F)nc(OCC(=O)O)c1Cl,0.886,1.01,0.968,1.01,0.999,0.991,0.955,0.917,1.01,0.97
Clc1cccc(Cl)c1Cl,0.898,1.04,0.992,0.997,0.945,1.02,1.01,1.04,0.996,0.973
O=P(Oc1ccccc1)(Oc1ccccc1)Oc1ccccc1,0.805,0.898,0.958,0.96,0.755 (active),0.901,0.923,0.919,1,1.02
Nc1cccc(Cl)c1Cl,0.928,1.04,1,0.999,1.18,0.999,1.02,0.921,0.999,1.06
O=C(O)c1cc(Cl)ccc1Cl,0.97,0.998,0.989,0.961,0.89,1,1.03,1.17,1.02,0.952
CN(C)S(=O)(=O)N(SC(F)(Cl)Cl)c1ccccc1,1.13,1.01,1.03,0.998,1.2,1.01,1.03,0.989,1.01,0.98
Cc1cc(C)nc(Nc2ccccc2)n1,0.869,0.98,0.957,1,0.987,0.957,0.97,1,0.983,0.999
CCSCCSP(=S)(OC)OC,1.09,1.02,0.996,0.996,1.07,0.992,1.01,1.03,1.03,1.09
COC(=O)NC(=S)Nc1ccccc1NC(=S)NC(=O)OC,1.04,0.99,0.985,1.01,1.12,0.981,0.988,0.958,0.951,1.01
COCC(=O)N(c1c(C)cccc1C)N1CCOC1=O,0.966,0.969,0.945,1,0.978,0.99,1,0.963,0.983,0.997
Cc1cc(Cl)ccc1N=CN(C)C,1.01,1.01,0.995,1,0.985,1.03,1.02,0.981,0.998,1
CCOC(=O)C(O)(c1ccc(Cl)cc1)c1ccc(Cl)cc1,0.996,0.872,0.78 (active),0.951,0.376 (active),0.874,0.991,0.997,1.04,0.978
N#Cc1c(Cl)c(Cl)c(Cl)c(C#N)c1Cl,0.96,0.984,0.563 (active),0.931,0.566 (active),0.0851 (active),0.218 (active),0.782 (active),0.997,0.864
CSc1nc(NC(C)C)nc(NC(C)C)n1,0.876,1.02,0.976,1.01,0.95,0.949,0.983,1.08,1.02,1.04
CN(C)C(CSS(=O)(=O)c1ccccc1)CSS(=O)(=O)c1ccccc1,1.14,0.966,0.999,1.01,1.01,1.06,1.06,1.02,0.901,0.938
Cc1c(F)c(F)c(COC(=O)[C@@H]2[C@H](/C=C(\Cl)C(F)(F)F)C2(C)C)c(F)c1F (mixture of isomers),0.937,0.943,0.993,0.935,0.981,0.989,1.01,0.997,1,0.976
CCOP(=S)(OCC)Oc1ccc(S(C)=O)cc1 (stereo not given),0.951,0.974,0.967,0.985,0.951,0.968,0.993,0.97,0.994,1.05
CS(=O)(=O)c1cc(C(F)(F)F)ccc1C(=O)c1cnoc1C1CC1,1,1.08,1.01,1.02,0.921,1.02,0.994,0.982,1.05,1
O=C(O)COc1ccccc1,0.969,0.918,0.989,0.944,1.05,1.02,1,1.11,0.988,0.885
COP(=O)(OC)O/C(=C/Br)c1ccc(Cl)cc1Cl,1.06,1,0.978,0.979,1.02,0.96,0.961,1.03,0.983,1
